Values without a mark were called inactive. How the calls were made is not given here.

For this assay, the target named is Muscarinic acetylcholine receptor M4 (Homo sapiens) (UniProt P08173). The assay is described as follows: off-target M4 muscarinic calcium response – cell-based, CHO-K1 hM4/Gqi5, Fluo-4 calcium flux, ACh EC20, counter-screen for M5 NAM project (AID 743105). As to conditions: series mostly up to 30 µM; response, % of max ACh: at the top concentration. A general note: Calcium assays in cells follow changes in intracellular calcium, usually with a dye or a luminescent sensor.
Chain of Muscarinic acetylcholine receptor M4 (Homo sapiens) (P08173 whole entry, looked up): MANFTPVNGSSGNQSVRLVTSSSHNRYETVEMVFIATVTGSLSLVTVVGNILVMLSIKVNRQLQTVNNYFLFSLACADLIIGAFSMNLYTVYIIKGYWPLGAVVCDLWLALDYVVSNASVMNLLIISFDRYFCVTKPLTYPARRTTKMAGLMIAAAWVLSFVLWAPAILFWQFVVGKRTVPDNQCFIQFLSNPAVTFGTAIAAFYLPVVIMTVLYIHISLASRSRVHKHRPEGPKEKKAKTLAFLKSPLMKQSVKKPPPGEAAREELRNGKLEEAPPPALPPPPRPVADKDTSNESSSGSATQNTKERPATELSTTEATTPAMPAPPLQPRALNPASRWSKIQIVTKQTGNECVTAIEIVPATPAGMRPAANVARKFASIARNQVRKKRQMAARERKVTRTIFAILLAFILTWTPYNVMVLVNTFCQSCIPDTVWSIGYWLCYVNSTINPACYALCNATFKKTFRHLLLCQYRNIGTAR
For `O=C(c1cc(F)cc(F)c1)N1CCN2C(=O)c3ccccc3C12c1ccc(Cl)cc1` (stereo not given), the “response, % of max ACh” value is 86.8. The result for `O=C(c1ccc(F)c(F)c1)N1CCN2C(=O)c3ccccc3C12c1ccccc1` (stereo not given) reads 94.7; that for `O=C(c1ccc(F)c(F)c1)N1CCN2C(=O)c3ccccc3[C@@]12c1ccc(Cl)cc1`, 88; that for `O=C(c1ccc(F)cc1)N1CCN2C(=O)c3ccccc3C12c1ccccc1` (stereo not given), 71.3. As to `O=C(c1ccc(F)c(F)c1)N1CCN2C(=O)c3ccccc3C12c1ccc(Cl)cc1` (stereo not given), the “response, % of max ACh” value is 92.4.

The record behind these values is PubChem BioAssay AID743105 (Vanderbilt Specialized Chemistry Center, 2013).
